Assay outcomes (PubChem)
The list is not random: actives were taken first. Their share in the collection is about 6.5%.
VACV Venus inh = inhibitors of vaccinia virus (Venus reporter); Vaccinia virus Venus reporter expression, fluorescence; Potency, µM (titrated, usually from 36.5 µM), most hits filed as inhibitors; 330,000 compounds, 0.46% hits; calls by dose curve; tested in A549 cells; further: nearly all actives have a fitted effect of over 30% in size
FMDV antiviral = antivirals against foot and mouth disease virus; Potency, µM (doses to about 57.9 µM), hits mostly inhibitors; FMDV antiviral cell-based qHTS; AID 1159524; 410,000 compounds, 1.2% hits; calls by dose curve; tested in HEK293T cells; further: read-out not given here; nearly all actives have a fitted effect of over 45% in size
Marburg entry inh = inhibitors of Marburg virus binding or cell entry; Potency, µM (series often up to 37.8 µM), usual class: inhibitors; Marburg virus pseudotyped entry inhibition, cell reporter; 300,000 compounds, 1.8% hits; AID 540276; calls by dose curve; tested in HEK293 cells
Vaccinia mCherry = inhibitors of vaccinia virus infection (mCherry reporter signal). AID 720579. Potency, µM (titrated, usually from 36.5 µM), most hits filed as inhibitors. Vaccinia virus mCherry reporter infection, fluorescence. 310,000 compounds, 0.63% hits; calls by dose curve; tested in A549 cells; further: nearly all actives have a fitted effect of over 35% in size
LASV entry inh = inhibitors of Lassa virus binding or cell entry; Lassa virus pseudotype entry inhibition, cell reporter; Potency, µM (series often up to 37.9 µM), actives largely listed as inhibitors; 300,000 compounds, 1.2% hits; AID 540256; calls by dose curve; tested in HEK293 cells; further: nearly all actives have a fitted effect of over 50% in size
HCMV inh = inhibitors of human cytomegalovirus; HFF cells, HCMV-luciferase reporter, 72 h; stronger effect = lower value; activity change, negative = inhibition, % at 57.5 µM; 410,000 compounds, 4.5% hits; in the data active means activity change below about -60%; inconclusive means no clear call, values can overlap the other calls; inactive means above about -39%
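Two-dose cell screen: HFF monolayers treated with compounds and infected with luciferase-expressing HCMV at 1 PFU/cell, 72 h at 37C, then lysed for luciferase measurement.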
Hits are given with their value; – = inactive; ? = inconclusive; · = no result shown; [ ] = remark or other dose.

SMILES | VACV Venus inh | FMDV antiviral | Marburg entry inh | Vaccinia mCherry | LASV entry inh | HCMV inh
Fc1ccc(CNC(=S)Nc2cccc(C(F)(F)F)c2)cc1 | ? | – | ? | – | ? | –
CCOC(=O)C1(CCOc2ccccc2)CCN(Cc2ccc(O)c(OCC)c2)CC1 | – | – | 11µM | ? | ? | –
Cc1ccc(N(C)S(=O)(=O)c2cccc(C(=O)Nc3ccc(N4CCOCC4)cc3)c2)cc1 | · | 25µM | · | · | · | ?
O=C(CCc1ccccc1)NNC(=S)NC(=O)c1ccccc1 | – | · | ? | – | – | -101
CCCc1ccc(OCC(=O)Nc2sc3c(c2C(=O)OCC)CCC(C(C)(C)C)C3)cc1 (centres undefined) | – | – | · | – | – | –
COc1ccc2c(c1)c1ccc3c(c1n2C)C(=O)C=CC3=O | – | 28µM | · | – | · | –
COc1cc(/C=C/c2ccc3cccc(O)c3n2)c(Br)cc1O | · | · | · | · | · | -98.3
COc1cccc(-c2cc(C(=O)Nc3cccc(O)c3)no2)c1 | · | – | 4.61µM | · | 6.51µM | –
C[n+]1cccc(Br)c1 | – | · | · | – | · | ·
CC(C)(C)OC(=O)N1CCC[C@H]1C(O)(c1ccccc1)c1ccccc1 | · | · | – | · | · | ·
COc1ccccc1NC(=O)COc1ccc(Br)cc1CO | · | – | – | · | – | –
COc1ccc(C=Cc2ccc3ccccc3n2)c(OC)c1 | – | ? | · | ? | · | -87.6
COc1ccccc1C(=O)c1c(N)c(-c2nc(-c3ccccc3)cs2)c2ccccn12 | – | – | – | – | – | –
Cn1cc(C(=O)c2ccccc2)cc1-c1nc2ccccc2n1C | – | – | ? | ? | – | –
CCOC(=O)N1CCN(C(=O)c2ccc3nc4ccc(Cl)cc4c(=O)n3c2)CC1 | · | – | ? | · | ? | -97.2
COc1ccc(S(=O)(=O)N2CCc3ccccc32)cc1C(=O)NCc1ccco1 | – | – | – | – | ? | –
COc1cc2cc(C(=O)N3CC(COS(C)(=O)=O)c4ccc(O)cc43)[nH]c2c(OC)c1OC (centres undefined) | 35µM | 6.3µM | ? | ? | ? | ·
COc1ccc(/C(C)=N/OCC(=O)N=Nc2c(O)[nH]c3ccc(Br)cc23)cc1 | – | 39.8µM | ? | – | – | –
Cc1nc2ccc(-c3nc4ccccc4o3)cc2[nH]1 | – | – | – | – | ? | –
O=C(N/N=C(\Cc1ncc[nH]1)c1ccccc1)c1ccncc1 | ? | – | ? | 10µM | ? | -91.3
Cc1cnc(CNc2cc(-c3ccoc3)ncn2)cn1 | – | – | · | – | · | ·
COC(=O)c1ccc(C)c(NS(=O)(=O)c2ccc(OC)cc2)c1 | ? | – | ? | ? | ? | -91.2
Cc1[nH]c2c(ccc3cccnc32)c1C | – | – | – | – | – | –
CC(C)(C)S(=O)N1CCC[C@@H]1c1noc2cc3ccccc3cc12 (some centres undefined) | · | · | · | · | · | –
CCOc1ccc(N(CC(=O)NCCc2ccc(C)cc2)S(=O)(=O)c2c(C)noc2C)cc1 | · | – | · | · | · | -69.1
SMILES | VACV Venus inh | FMDV antiviral | Marburg entry inh | Vaccinia mCherry | LASV entry inh | HCMV inh
CC(C)(C)C1CCc2c(sc(NC(=O)C3CCCO3)c2C(N)=O)C1 (centres undefined) | ? | – | ? | ? | 18µM | ?
COc1ccc(CCN2C(=O)CSC2=S)cc1OC | – | – | ? | – | ? | -101.3
COc1cc(NS(=O)(=O)c2ccc(NC(=O)c3ccc(C(C)=O)cc3)cc2)nc(OC)n1 | – | – | · | – | – | –
Cc1ccc2cc(/C=N/NC(=O)c3ccccc3O)c(Cl)nc2c1 | – | ? | ? | – | – | –
COc1ccc(C(=O)NC(=S)Nc2ccc(CN3CCOCC3)cc2)cc1Br | · | ? | · | · | · | -64.3
CN(C(=O)C1CCN(S(=O)(=O)c2cccs2)CC1)C1CCCCC1 | – | · | – | – | – | –
O=C(CCCCCn1c(=S)[nH]c2ccc(N3CCOCC3)cc2c1=O)NCc1cccc(Cl)c1 | – | – | ? | – | – | -71
COc1ccc2nc(NN=Cc3cccc(C)n3)cc(C)c2c1 | · | · | · | · | · | –
C=CC(=O)Nc1cccc(Oc2ccnc3[nH]ccc23)c1 | 5.6µM | – | · | ? | · | ·
Cc1cccc(-n2nc([N+](=O)[O-])c(=NC3CCN(Cc4ccccc4)CC3)n2O)c1 | · | – | · | · | · | -64
O=C(NCc1ccccc1)Nc1cccn(Cc2c(F)cccc2Cl)c1=O | · | ? | · | · | · | -74
CCCCCCCCN(CCCCCCCC)c1ccc(/C=C/c2ccnc3ccccc23)cc1 | – | · | · | – | · | ·
COc1c(C)oc2cc(O)ccc2c1=O | – | – | – | – | – | –
